Measured values published in PubChem BioAssay (Tox21).
Results filed as inconclusive are left out. Calls of active or inactive are those of the source. Unless noted, calls follow the shape of the full dose curve. Peptide text beside a SMILES is read from it.

Assays:
[1] = Nuclear factor erythroid 2-related factor 2/antioxidant responsive element (Nrf2/ARE) small molecule agonists: qHTS cell viability counter screen in human keratinocytes (AID 1919968; active = well fitted curve in the direction sought with a large enough effect in the repeat runs; an effect the other way counts as inactive or inconclusive; also: nearly all actives have a fitted effect of over 55% in size)
In short: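 After a 5 h attachment period, ARE-reporter keratinocytes were dosed with compounds in DMSO and then cultured 23 h at 37 C. Cell viability came from CellTiter-Fluor signal read after a further 1 h.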

[2] = Nuclear factor erythroid 2-related factor 2/antioxidant responsive element (Nrf2/ARE) small molecule agonists: luciferase reporter gene qHTS assay in human keratinocytes (AID 1919969); also: nearly all actives have a fitted effect of over 35% in size
[3] = biological target: Gonadotropin-releasing hormone receptor (Homo sapiens) (UniProt P30968); assay: Human gonadotropin-releasing hormone receptor (GnRHR) small molecule agonists, calcium flux assay in GnRHR-HEK293 cells (AID 1920063); also: nearly all actives have a fitted effect of over 35% in size
Chain of Gonadotropin-releasing hormone receptor (Homo sapiens) (P30968 whole entry, looked up): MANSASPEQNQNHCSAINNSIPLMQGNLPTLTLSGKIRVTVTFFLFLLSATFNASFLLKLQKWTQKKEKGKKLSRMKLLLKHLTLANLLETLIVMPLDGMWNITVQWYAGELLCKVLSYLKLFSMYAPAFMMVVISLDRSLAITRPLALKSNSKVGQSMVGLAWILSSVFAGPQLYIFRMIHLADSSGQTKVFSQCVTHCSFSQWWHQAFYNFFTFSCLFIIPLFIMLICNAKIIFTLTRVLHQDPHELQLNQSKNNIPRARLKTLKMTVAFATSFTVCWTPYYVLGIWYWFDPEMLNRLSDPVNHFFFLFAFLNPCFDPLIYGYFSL
In short: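 We seeded human GnRHR-expressing HEK293 cells for 18 hours, loaded them with calcium dye for an hour at 37 C, added test compounds, and recorded fluorescence intensity kinetically for three minutes.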

[4] = biological target: KiSS-1 receptor (Homo sapiens) (UniProt Q969F8); assay: Human kisspeptin (KISS1R) small molecule agonists, calcium flux assay in KISS1R-HEK293 cells (AID 1920064; active = well fitted curve in the direction sought with a large enough effect in the repeat runs; an effect the other way counts as inactive or inconclusive)
Chain of KiSS-1 receptor (Homo sapiens) (Q969F8 whole entry, looked up): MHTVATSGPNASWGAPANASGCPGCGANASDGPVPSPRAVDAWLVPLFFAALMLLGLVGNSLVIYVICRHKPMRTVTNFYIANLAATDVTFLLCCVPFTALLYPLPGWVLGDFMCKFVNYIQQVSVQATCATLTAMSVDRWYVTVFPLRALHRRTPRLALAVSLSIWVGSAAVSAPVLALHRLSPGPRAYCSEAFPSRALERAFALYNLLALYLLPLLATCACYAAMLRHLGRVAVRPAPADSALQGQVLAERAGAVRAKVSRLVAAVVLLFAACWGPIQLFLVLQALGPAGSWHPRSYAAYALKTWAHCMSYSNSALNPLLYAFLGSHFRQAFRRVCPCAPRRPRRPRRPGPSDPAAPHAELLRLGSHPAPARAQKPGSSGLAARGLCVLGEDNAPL
In short: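 Kinetic calcium assay, 1 s sampling over 3 min at Ex/Em 480/540, in HEK293 cells engineered with human KISS1R; compounds delivered in DMSO after 1 h dye loading.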

[5] = G protein-coupled receptor (GPCR) small molecule agonists, calcium flux assay: HEK293 wild type cell line counter screen (AID 1920065)
In short: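 Calcium-sensitive dye, loaded 1 h at 37 C into cells cultured 18 h, reports compound-evoked calcium release as fluorescence (Ex/Em 480/540), measured over 3 min. Agonist mode; 15-point titrations, triplicate.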

[6] = p53 small molecule agonists, cell-based qHTS assay with human liver microsomes (AID 1963577)
In short: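 p53RE-bla reporter cells were pre-incubated 5 h at 37 C, then treated with compounds plus human liver microsomes (0.5 mg/mL final) and NADPH (0.5 mg/mL final) for 16 h at 37 C. Beta-lactamase activity was read by LiveBLAzer fluorescence after 2 h at room temperature.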

[7] = p53 small molecule agonists, cell-based qHTS assay with rat liver microsomes (AID 1963578)
In short: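 p53RE-bla cells were exposed to compounds together with rat liver microsomes (0.5 mg/mL final) and NADPH (0.5 mg/mL final) for 16 h at 37 C, then read by LiveBLAzer beta-lactamase fluorescence after 2 h at room temperature.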

[8] = p53 small molecule agonists, cell-based qHTS assay with human liver microsomes: qHTS cell viability counter screen (AID 1963579); also: nearly all actives have a fitted effect of over 45% in size
In short: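 p53RE-bla cells (4,000/well) were pre-incubated 5 h at 37 C, then given compounds in DMSO plus human liver microsomes (0.5 mg/mL final) and NADPH (0.5 mg/mL final) for 16 h at 37 C. Viability was read by CellTiter-Glo luminescence.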

[9] = p53 small molecule agonists, cell-based qHTS assay with rat liver microsomes: qHTS cell viability counter screen (AID 1963580); also: nearly all actives have a fitted effect of over 45% in size
In short: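 p53RE-bla HCT-116 cells were exposed 16 h at 37 C to compounds with rat liver microsomes (0.5 mg/mL) and NADPH (0.5 mg/mL). Viability was measured in the same wells as ATP content by CellTiter-Glo luminescence.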

[10] = p53 small molecule agonists, cell-based qHTS assay: qHTS cell viability counter screen (AID 1963581); also: nearly all actives have a fitted effect of over 45% in size
In short: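 Following 5 h attachment, HCT-116 p53RE-bla cells took up compound for 16 h at 37 C; the reporter was read with B/G FRET substrate (2 h RT), and viability then via CellTiter-Glo ATP luminescence.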

[11] = p53 small molecule agonists, cell-based qHTS assay (AID 1963582; active = well fitted activation curve with a large enough effect in the signal ratio in the repeat runs, not every such curve was filed as active; the % refers to the signal ratio)
In short: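 In this cell-based concentration-response screen, a p53 response element drives beta-lactamase; cells received DMSO-borne compounds after 5 h culture and were incubated a further 16 h before FRET substrate development.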

[12] = cAMP Responsive Elements (CRE) small molecule agonists, cell-based qHTS assay (AID 1963590)
In short: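 A CRE-responsive beta-lactamase reporter in HEK 293T cells was used. Treatment ran 3 h at 37 C; detection used LiveBLAzer B/G FRET substrate for 2 h at room temperature.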

[13] = cAMP Responsive Elements (CRE) small molecule antagonists, cell-based qHTS assay (AID 1963591; active = well fitted inhibition curve with a large enough effect in the signal ratio in the repeat runs, not every such curve was filed as active; the % refers to the signal ratio)
In short: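 HEK293T cells carrying a CRE-driven beta-lactamase reporter receive compound and NKH477 (0.25 uM final) for 3 h. Fluorescence from LiveBLAzer B/G FRET substrate is read after 2 h at room temperature.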

[14] = biological target: Beta-2 adrenergic receptor (Homo sapiens) (UniProt P07550); assay: Adrenergic beta2 receptor (ADRB2) small molecule antagonists, cell-based qHTS assay (AID 1963592); also: series mostly up to about 92 µM; nearly all actives have a fitted effect of over 50% in size
Chain of Beta-2 adrenergic receptor (Homo sapiens) (P07550 whole entry, looked up): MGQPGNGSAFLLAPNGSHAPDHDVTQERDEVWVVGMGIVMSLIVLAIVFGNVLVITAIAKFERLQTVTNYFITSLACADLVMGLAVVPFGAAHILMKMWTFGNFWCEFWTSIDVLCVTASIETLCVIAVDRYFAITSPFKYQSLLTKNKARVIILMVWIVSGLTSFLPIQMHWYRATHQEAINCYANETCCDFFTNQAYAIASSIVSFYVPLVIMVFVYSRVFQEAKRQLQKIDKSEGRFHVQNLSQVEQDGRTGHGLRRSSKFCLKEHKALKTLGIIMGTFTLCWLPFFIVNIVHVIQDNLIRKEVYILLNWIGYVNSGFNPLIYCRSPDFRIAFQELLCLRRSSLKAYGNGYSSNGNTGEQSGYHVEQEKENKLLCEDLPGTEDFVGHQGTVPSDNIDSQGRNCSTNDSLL
In short: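 Cells (CHO, stable ADRB2 overexpression) incubated 18-20hr at 37C; compounds added from DMSO; agonist mix (1nM isoproterenol, 100uM IBMX, 25uM Ro-20-1724) added; 0.5hr RT; d2-cAMP and anti-cAMP-cryptate added; 1hr RT; 665/615 nm read.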

[15] = biological target: D(2) dopamine receptor (Homo sapiens) (UniProt P14416); assay: Dopamine D2 receptor (DRD2) small molecule agonists, cell-based qHTS assay (AID 1963594); also: nearly all actives have a fitted effect of over 35% in size
Chain of D(2) dopamine receptor (Homo sapiens) (P14416 whole entry, looked up): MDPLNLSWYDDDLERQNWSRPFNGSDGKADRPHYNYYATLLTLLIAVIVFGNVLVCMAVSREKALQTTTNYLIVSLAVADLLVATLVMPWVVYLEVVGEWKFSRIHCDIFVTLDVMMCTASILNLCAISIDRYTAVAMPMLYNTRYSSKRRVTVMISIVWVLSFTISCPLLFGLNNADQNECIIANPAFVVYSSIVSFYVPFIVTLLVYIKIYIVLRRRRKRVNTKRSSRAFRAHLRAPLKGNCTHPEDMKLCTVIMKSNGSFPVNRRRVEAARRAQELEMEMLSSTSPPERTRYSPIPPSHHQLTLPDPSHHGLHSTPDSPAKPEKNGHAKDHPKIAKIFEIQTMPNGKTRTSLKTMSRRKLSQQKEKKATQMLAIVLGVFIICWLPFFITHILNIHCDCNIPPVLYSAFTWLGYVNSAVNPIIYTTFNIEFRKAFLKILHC
In short: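 HEK293 cells stably expressing human DRD2, pre-treated with PDE inhibitor Ro20-1724 (0.1 mM final) and compound 10 min at room temperature, then stimulated with NKH477 (200nM […]) for 30 min. cAMP read by HTRF (665/620 nm).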

[16] = biological target: D(2) dopamine receptor (Homo sapiens) (UniProt P14416); assay: Dopamine D2 receptor (DRD2) small molecule antagonists, cell-based qHTS assay (AID 1963595; active = well fitted inhibition curve with a large enough effect in the signal ratio in the repeat runs, with a control signal flat; the % refers to the signal ratio)
In short: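 Cells were plated and grown for 24 h at 37 °C. Ro20-1724 (0.1 mM final) went in first, then compound for 10 min. NKH477 (200 nM) with quinpirole (12 nM) followed for 30 min at RT, then HTRF detection reagents for 1 h.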

[17] = biological target: Beta-2 adrenergic receptor (Homo sapiens) (UniProt P07550); assay: Adrenergic beta2 receptor (ADRB2) small molecule agonists, cell-based qHTS assay (AID 1963593);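 also: CHO cells stably overexpressing human ADRB2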
In short: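 CHO cells stably over-expressing ADRB2 were plated overnight at 37C, then dosed with compounds plus a stimulation mix containing 100uM IBMX and 25uM Ro-20-1724 for 0.5hr at room temperature. cAMP was measured by HTRF competition, 1hr.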

Measured: Potency

C[C@H](CCC(=O)O)[C@H]1CC[C@H]2[C@@H]3[C@H](O)C[C@@H]4C[C@H](O)CC[C@]4(C)[C@H]3C[C@H](O)[C@]12C
not listed: [17]
inactive: all other assays above

CC(C)(Sc1cc(C(C)(C)C)c(O)c(C(C)(C)C)c1)Sc1cc(C(C)(C)C)c(O)c(C(C)(C)C)c1
not listed: [13] | [16] | [17]
inactive: all other assays above

CCn1cc(C(=O)O)c(=O)c2cc(F)c(N3CCNC(C)C3)c(F)c21 (configuration not stated)
not listed: [12] | [14]
inactive: all other assays above

CC(=O)N[C@@H](CO)C(=O)N[C@@H](CC(=O)O)C(=O)N[C@@H](CCCCN)C(=O)N1CCC[C@H]1C(=O)O (Ac-SDKP-OH)
not listed: [12]
inactive: all other assays above

O=c1[nH]c(=O)n([C@H]2C[C@H](O)[C@@H](CO)O2)cc1I
not listed: [14] | [17]
inactive: all other assays above

COc1cc(CNC(=O)CCCC/C=C/C(C)C)ccc1O
not listed: [15] | [17]
inactive: all other assays above

O=C(NCCN1CCOCC1)c1ccc(Cl)cc1
not listed: [12]
inactive: all other assays above
